Data: ChEMBL document CHEMBL3988442, “University of Dundee, Small-Polar-MMV Screening Library” (2021)
Hit rate of the full screen: of about 48,000 compounds, about 13,000 (27%) showed an effect of 50% or more. The list shows a part of the results.

The compounds below were run on Wolbachia pipientis (assay: Anti-Wolbachia Cell-Based Screen). Conditions: 5 µM.
Type: functional
Set-up: scale not given: in the data most compounds retested in dose-response had high values
With `CCOc1ccccc1-c1noc(CN2CC(n3cccn3)C2)n1` the “Percent Effect” value was -3.661%. For `Cc1oc(C(C)C)cc1C(=O)N1C[C@H]2CC[C@@H]1CN(C(=O)N(C)C)C2`, the “Percent Effect” value was -18.45%. `COC1CCCN(C(=O)NCC(F)F)C1` (centres undefined) was tested, and the “Percent Effect” value was -0.267%. For `COc1ccc(CN(C)Cc2ccnc(C3CCCO3)n2)cc1` (centres undefined), the “Percent Effect” value was 120.3%. `CCN1CCN(C2CCN(C(C(N)=O)c3ccc(F)cc3)CC2)C1=O` (centres undefined) was tested, and the “Percent Effect” value was -3.81%. For `CCN1CCN(c2ccc(C(=O)NC(C)C(=O)N(C)C)cc2)CC1` (centres undefined), the “Percent Effect” value was 1.595%. `Cc1nc(C)n(C2CCCN(C(=O)Cc3cccnc3)C2)n1` (centres undefined) was tested, and the “Percent Effect” value was -7.777%. For `Cc1ncsc1CN1C[C@H](OCC(C)C)[C@H]2OCCC[C@H]21.O=C(O)C(F)(F)F`, the “Percent Effect” value was -14.06%. `Cn1ccc(CS(=O)(=O)Cc2cccc(F)c2)cc1=O` was tested, and the “Percent Effect” value was 13.57%. With `CC(=O)c1cn(CC(=O)N2CCCC(O)(CO)C2)c2ccccc12` (centres undefined) the “Percent Effect” value was -9.342%. For `CCn1ccnc1CN1CCN(C(C)C(=O)NC2CCCCC2)CC1` (centres undefined), the “Percent Effect” value was -10.14%. `CN(C)C(=O)Cn1cc(C#N)c(=O)c2cc(Br)ccc21` was tested, and the “Percent Effect” value was -22.43%. With `NC(=O)NC1CCN(Cc2ccc3c(c2)CCC3)CC1` the “Percent Effect” value was -13.21%. With `CN(C)c1ncccc1CNS(=O)(=O)c1cc(F)ccc1F` the “Percent Effect” value was 114.6%. `O=C(O)c1cc(-c2cccs2)nc2c(Br)cnn12` was tested, and the “Percent Effect” value was 100.3%. With `CC(=O)N1CCC(C(=O)Nc2nc(C3CC3)cs2)CC1` the “Percent Effect” value was 19.21%. With `CNc1cc2c(nn1)CCN(C(=O)c1ccoc1)C2` the “Percent Effect” value was 3.239%. In the case of `CCCn1nc(C)c(CN(CCN(C)C)Cc2ccccn2)c1C`, the “Percent Effect” value is reported as 95.65%. In the case of `CCC(C)n1cnc(S(=O)(=O)N(Cc2cccnc2)C(C)C)c1` (centres undefined), the “Percent Effect” value is reported as 3.048%. With `CCOC1CCCN(C(=O)c2sccc2-n2cnnn2)C1` (centres undefined) the “Percent Effect” value was -3.669%. With `CCN(Cc1csc(CS(C)(=O)=O)n1)c1cccc(CO)c1` the “Percent Effect” value was 6.548%. In the case of `Nc1nc2c(c(N3CCSCC3)n1)CCN(Cc1ccccn1)CC2`, the “Percent Effect” value is reported as 1.858%. In the case of `Cc1cc(=O)n2nc(Oc3ccc(Cl)c(C)c3)sc2n1`, the “Percent Effect” value is reported as 81.92%. For `CCc1cnc(CNC(=O)NCCc2ccc(O)cc2)s1`, the “Percent Effect” value was 101.6%. `CCN(CC)C(=O)C1(NCc2nc(C)c(C)o2)CCCCC1` was tested, and the “Percent Effect” value was -3.366%. `O=C(c1cccnc1O)N1CCCC2(C=Cc3ccccc3O2)CC1` (centres undefined) was tested, and the “Percent Effect” value was 2.5%. In the case of `Cc1cc(=O)c(C(=O)Nc2cccc(CCN3CCCC3)c2)c[nH]1`, the “Percent Effect” value is reported as -5.108%. For `Cc1nn(Cc2ccc(C(=O)NCCCN3CCCC3=O)o2)c(C)c1Cl`, the “Percent Effect” value was 113%. `CNc1snc(C)c1C(=O)N1CCCC(n2ccnc2C(C)C)C1` (centres undefined) was tested, and the “Percent Effect” value was 1.946%. `CCS(=O)(=O)c1ncc(CN(C)CCc2ccccn2)n1CCOC` was tested, and the “Percent Effect” value was -7.108%. With `CCN1CCc2cc(-c3cncn3CCNC3CCS(=O)(=O)C3)ccc21.Cl` (centres undefined) the “Percent Effect” value was 103%. In the case of `Cc1nc(CNC2CCN(Cc3ccccc3)C2)sc1C` (centres undefined), the “Percent Effect” value is reported as -5.508%. `CC1CCCN(CCNC(=O)c2ccn(-c3cccc(F)c3)n2)C1` (centres undefined) was tested, and the “Percent Effect” value was 71.46%. For `Cc1cc(C[C@@H]2COC[C@@H]2NC(=O)CN2CCCC2)on1`, the “Percent Effect” value was -5.725%. For `CCCc1cc(N2CCC(NCC3(O)CCCCC3)CC2)nc(C)n1`, the “Percent Effect” value was -11.13%. For `COc1ccc(C)cc1C(=O)N1C[C@@H](CN(C)CCO)[C@@H](CO)C1`, the “Percent Effect” value was -25.29%. In the case of `CCCn1cc2c(C(F)F)cc(SCC(=O)O)nc2n1`, the “Percent Effect” value is reported as 93.6%. `CC(O)CN1CC(C)(C)CN(C(=O)CCc2ccccc2)CC1=O` (centres undefined) was tested, and the “Percent Effect” value was 108.2%. With `O=C(Nc1cc(Cl)ccn1)c1nc(N2CCCC2)ncc1Cl` the “Percent Effect” value was -15.57%. In the case of `O=C1CCNc2ncc(-c3ccccc3Cl)cc2CN1C1CC1`, the “Percent Effect” value is reported as 75.8%. In the case of `Cc1n[nH]cc1CNC(=O)CCCc1cccs1`, the “Percent Effect” value is reported as -6.834%. In the case of `COc1cccc(CN(C)C(C)c2ccon2)c1OCCn1ccnc1` (centres undefined), the “Percent Effect” value is reported as 6.714%. In the case of `C=C(C)CN(CC)C(=O)c1cc(F)ccc1NS(C)(=O)=O`, the “Percent Effect” value is reported as 23.28%. With `C[C@@H]1CN(CCOCc2ccccc2)CC[C@@]1(O)C1CCC1` the “Percent Effect” value was -4.959%. For `CC(C)c1noc(CN(Cc2ccccc2F)C2CC2)n1`, the “Percent Effect” value was 5.507%. In the case of `COc1ccc(CN(CCC#N)CCN2CCOCC2)cc1OC`, the “Percent Effect” value is reported as 124%. In the case of `O=C(NCCCc1ccco1)c1ccc(N2CCOCC2)cc1`, the “Percent Effect” value is reported as -6.417%. In the case of `Cc1cc(C)cc(NS(=O)(=O)c2cc3c(c(C(=O)O)c2)OCCO3)c1`, the “Percent Effect” value is reported as 6.571%. For `CCCN1CCc2nc(SCc3ccccc3)[nH]c(=O)c2C1`, the “Percent Effect” value was 19.11%. `CN1Cc2ccccc2CC2(CCN(c3ncc(F)cn3)CC2)C1=O` was tested, and the “Percent Effect” value was -14.24%. `CC(=O)N1CC[C@H]2C(=O)N(c3ccsc3)CCO[C@H]2C1` was tested, and the “Percent Effect” value was -22.82%. `COCC1c2nnn(CC3CC3)c2CCN1C(=O)c1ccnnc1` (centres undefined) was tested, and the “Percent Effect” value was -5.349%. With `O=C(Cc1ccsc1)N1C[C@@H]2COC[C@]2(COCc2cccnc2)C1.O=C(O)C(F)(F)F` the “Percent Effect” value was -1.782%. With `Cc1cnn(CC2CCCN2C(=O)c2cccc(-n3ccc(C)n3)c2)c1` (centres undefined) the “Percent Effect” value was 119%. In the case of `Cc1nc(CN2CCCC(NCCOc3ccccc3)C2)no1` (centres undefined), the “Percent Effect” value is reported as -9.342%. With `CS(=O)(=O)NCc1cn2c(n1)CN(Cc1ccoc1)CC2.O=C(O)C(F)(F)F` the “Percent Effect” value was 2.843%. In the case of `O=C(Nc1nnc(C2CC2)s1)NC1CCOc2ccccc21` (centres undefined), the “Percent Effect” value is reported as -5.522%. For `CN1CC(=O)N(c2ccccc2)CC12CCN(CC1CC1)C2.O=C(O)C(F)(F)F.O=C(O)C(F)(F)F` (centres undefined), the “Percent Effect” value was -12.9%. In the case of `CCNC(=O)C1CCCN(C(=O)Nc2cc(C#N)ccc2OCC)C1` (centres undefined), the “Percent Effect” value is reported as 2.708%. With `Cc1cc(C2CCCN(C(=O)c3c(C)nn4cccnc34)C2)n[nH]1` (centres undefined) the “Percent Effect” value was -1.385%. `O=C(Nc1ccc(F)cc1)C1CSCN1` (centres undefined) was tested, and the “Percent Effect” value was 136.1%. For `O=C(O)C(F)(F)F.O=S(=O)(C1CC1)N1CCC2(CCN(Cc3nccs3)CC2)CC1`, the “Percent Effect” value was -4.722%. With `COc1cccc(-c2nc(CNCCc3cccnc3)cs2)c1` the “Percent Effect” value was 20%. With `c1ccc(-c2noc(CNC3CCCN(c4cccnn4)C3)n2)nc1` (centres undefined) the “Percent Effect” value was 15.74%.
